# Shown are actives, neighbours in structure and some others; about 17% of the full set was active somewhere.
# HT1080-NT tox – qHTS for induction of synthetic lethality in tumor cells producing 2HG: qHTS for the HT-1080-NT fibrosarcoma cell line; Potency, µM (series often up to 46.1 µM), without a hit: at the top dose activity, negative = less viability, hits mostly cytotoxic; HT-1080-NT fibrosarcoma viability, CellTiter-Glo ATP luminescence, 48 h; 360,000 compounds, 1.6% hits; AID 686970, 2013;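 also: NT is the 2HG producing partner of a matched IDH1 knockdown line; 0% = DMSO-treated cells and -100% = media-only wells without cells; nearly all actives have a fitted effect of over 55% in size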
#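 HT-1080-NT; 750 cells/well; 5% FBS RPMI; 48 h compound, 37 degrees C; CellTiter-Glo luminescence; curve fitting and curve-class assignment.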
# DT40 TDP1 CPT – qHTS for Inhibitors of human tyrosyl-DNA phosphodiesterase 1 (TDP1): qHTS in cells in presence of CPT. 420,000 compounds, 12% hits. AID 686979, 2013. Potency, µM (titrated, usually from 46.2 µM), for inactives: at the highest dose activity change, negative = growth inhibition, hits mostly inhibitors. chicken DT40 Tdp1-/-;hTDP1 cells + 20 nM CPT, ATP luminescence, 48 h; also: % is scaled to controls: 0 for no effect and ±100 for the full control effect; nearly all actives have a fitted effect of over 55% in size
#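 Cell growth measured by CellTiter-Glo luminescence after a minimum 48 h, 37 C compound exposure with 20 nM CPT in Tdp1-knockout DT40 cells stably expressing hTDP1, seeded 400/well; qHTS titration format.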
# HT1080 IDH1KD tx – qHTS for induction of synthetic lethality in tumor cells producing 2HG: qHTS for the HT-1080-IDH1KD cell line; Potency, µM (doses to about 46.1 µM), for the others: at the top dose activity, negative = toxicity, hits mostly cytotoxic; HT-1080 IDH1 knockdown viability, ATP luminescence, 48 h; 360,000 compounds, 2% hits;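 also: 0% = DMSO wells and -100% = cell-free medium wells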
#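 Knockdown cells (IDH1KD HT-1080) received compounds 2 h after plating at 750 cells/well and were kept 48 h at 37 °C in 5% FBS RPMI. A CellTiter-Glo luminescence read gave % activity for curve fitting.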
# HepG2 tox – qHTS for Inhibitors of TGF-b: Cytotox Counterscreen | HepG2 CAGA-GFP viability, ATP luminescence, 18 h | Potency, µM (top dose mostly 46.1 µM), without a hit: top-dose activity change, negative = cytotoxicity, usual class: cytotoxic | 410,000 compounds, 0.76% hits
#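 HepG2 CAGA-GFP cells (1000/well, DMEM with 1% FBS) received compound, then TGF-beta at 500 pg/mL final, and were incubated 18 hours at 37 degrees C. Viability was read by CellTiter-Glo luminescence. Media-only wells were set as complete cell-killing and DMSO as no toxicity.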
# TDP1 cell noCPT – qHTS for Inhibitors of human tyrosyl-DNA phosphodiesterase 1 (TDP1): qHTS in cells in absence of CPT | AID 686978, 2013 | Potency, µM (highest dose often 46.2 µM), for the others: at the highest dose activity change, negative = growth inhibition, most hits filed as inhibitors | 420,000 compounds, 15% hits | DT40 Tdp1-/- hTDP1 cells, no CPT, ATP luminescence, 48 h; also: % is scaled to controls: 0 for no effect and ±100 for the full control effect; nearly all actives have a fitted effect of over 55% in size
#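 Luminescent ATP content (CellTiter-Glo) served as the growth readout. Knockout chicken DT40 cells expressing human TDP1 were exposed to compounds without camptothecin for a minimum 48 hr at 37 °C.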
# TGFb SMAD3 inh – qHTS for Inhibitors of TGF-b. HepG2 CAGA-GFP TGF-b/SMAD3 reporter, GFP fluorescence, 18 h; TGF-beta stimulated, 500 pg/mL final. Potency, µM (series often up to 46.1 µM), for inactives: at the top dose activity, negative = inhibition, usual class: inhibitors. 410,000 compounds, 1.2% hits; also: % is scaled to controls: 0 for no effect and ±100 for the full control effect; nearly all actives have a fitted effect of over 65% in size
#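 TGF-beta reporter screen: HEPG2 CAGA-GFP, 1% FBS, 500 pg/mL TGF-beta final, 18 h; per-cell GFP summed per well; curves fitted and categorized by class.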
# Active calls of the source: *; ? = inconclusive; · = no result given. Calls follow the shape of the dose curve; as a rule, active = well fitted curve in the direction sought with a large enough effect; inconclusive = small, poorly fitted or top-dose-only effect, or another doubt; inactive = no such curve, though single readings can be large; an effect the other way counts as inactive or inconclusive. Potency is read from the fitted curve at half-maximal effect.
SMILES,HT1080-NT tox,DT40 TDP1 CPT,HT1080 IDH1KD tx,HepG2 tox,TDP1 cell noCPT,TGFb SMAD3 inh
O=C(Nc1nc2c(F)cc(F)cc2s1)c1ccc(S(=O)(=O)N2CCc3ccccc32)cc1,·,25.9µM*,·,-18.0%,?,?
CC(C)c1ccc(Nc2c(-c3ccccn3)nc3ccccn23)cc1,·,9.2µM*,·,10µM*,2.06µM*,?
NC(=O)c1cc([N+](=O)[O-])ccc1NCc1ccccn1,-0.3%,?,-5.7%,-2.8%,-21.9%,-0.9%
Clc1nc(CN2CCCCC2)nc2sc3c(c12)CCC3,-22.3%,?,-9.8%,-36.4%,18.4µM*,-15.1%
C[C@H](CO)N1C[C@H](C)[C@@H](CN(C)S(=O)(=O)c2cn(C)cn2)Oc2ncc(Br)cc2C1=O,-16.6%,14.7%,2.9%,5.7%,?,2.8%
CC(C)Oc1ccc(CNC(=O)CCCn2c(=O)c3cccn3c3ccccc32)cc1,·,16.4µM*,·,-23.5%,23.1µM*,0.0%
CCn1c(-c2ccccc2F)nc2cc(NC(C)=O)cc(C(=O)N(C)Cc3c(C)nc4ccccn34)c21,·,9.5%,·,·,?,·
CN(C)CCN(C(=O)C1=COCCO1)c1nc2ccc(F)cc2s1,-6.0%,-7.6%,-2.9%,-18.8%,-10.4%,1.2%
Cc1cc(C)nc(NC(=O)/C=C/c2ccc(Cl)cc2Cl)c1,12.8%,?,9.4%,0.0%,13µM*,2.6%
CC1CCN(Cc2c(C(=O)N/N=C/c3cc(Cl)ccc3O)nnn2-c2nonc2N)CC1,?,4.61µM*,4.11µM*,-9.2%,5.8µM*,?
CCCn1ncc(CN2CCC(n3nccc3NC(=O)CCc3ccccc3)CC2)c1C,3.8%,3.6%,10.4%,-3.9%,-0.3%,-21.5%
COc1cccc(C(=O)NC(C)c2cccc3ccccc23)c1OC (stereo not drawn),-23.2%,-28.7%,-17.0%,-15.0%,?,-5.3%
O=C(CCc1nc2ccccc2c(=O)[nH]1)NNC(=O)c1ccc(F)cc1,3.4%,-7.5%,5.1%,4.2%,15.9%,-3.4%
COc1ccccc1NC(=O)CCn1c(=O)c2cccn2c2ccccc21,12.1%,?,15.1%,-36.0%,23.1µM*,-18.3%
Cc1ccccc1-n1c(CSC(=N)N)nc2ccccc2c1=O,9.5%,20.6µM*,2.6%,-9.3%,?,4.9%
COc1ccc(N2C(=O)CC(Sc3nc4c(cc3C#N)CCC4)C2=O)cc1 (stereo not drawn),?,1.6%,17.6%,-9.2%,-20.3%,-21.9%
O=C(NCCCN1CCN(Cc2ccccc2)CC1)C1CCN(c2nnc(-n3cccc3)s2)CC1,-2.4%,?,-3.9%,-5.7%,25.9µM*,-13.5%
C=Cc1ccc(CSc2nc(-c3ccc(OC)cc3)nc3c2Cc2c(CO)cnc(C)c2O3)cc1,·,5.8µM*,·,4.2%,5.17µM*,-6.1%
Cc1cccc(N2CCN(C(=O)c3c(C)oc4ncnc(N5CCCCC5)c34)CC2)c1C,·,16.4µM*,·,-17.3%,8.2µM*,-2.5%
CC(C)Oc1ccc(CNC(=O)c2ccc3nc(C(C)C)oc3c2)cc1,·,4.2%,·,-17.6%,?,-23.7%
Cc1oc2ncnc(N3CCCCC3)c2c1C(=O)Nc1cccc(Cl)c1C,·,16.4µM*,·,-29.1%,14.6µM*,-19.4%
COc1ccc(Cc2nc3ccc(C(=O)NC(C)c4cnn(C)c4)cc3o2)cc1 (stereo not drawn),-3.3%,-20.1%,-1.1%,-20.6%,-12.1%,4.4%
O=CNc1c(Cl)cc2c(c1Cl)Cc1cc([N+](=O)[O-])ccc1-2,-0.5%,11.6µM*,-11.7%,-31.8%,11.6µM*,3.16µM*
NC(=O)c1cc([N+](=O)[O-])c(Cl)cc1NCc1ccccn1,2.1%,?,-3.5%,2.8%,25.9µM*,-15.2%
COCCCNC(NC(=O)c1ccc(Cl)cc1)C(Cl)(Cl)Cl (stereo not drawn),-28.8%,?,-28.9%,-33.8%,16.4µM*,1.3%
SMILES,HT1080-NT tox,DT40 TDP1 CPT,HT1080 IDH1KD tx,HepG2 tox,TDP1 cell noCPT,TGFb SMAD3 inh
Cc1ccccc1OCCNC(=O)CSc1ccc(C(F)(F)F)cc1[N+](=O)[O-],-13.3%,-7.5%,-4.2%,-1.6%,?,-15.1%
C/C=C1\[C@H]2C=C(C)C[C@]1(N)c1ccc(=O)[nH]c1C2,·,-3.8%,·,·,-2.6%,·
Cc1cc(Oc2ccccc2)nc(C#N)n1,19.7%,2.0%,23.7%,·,-15.8%,·
CN(CCOc1ccccc1)C(=O)c1cc(S(=O)(=O)N2CCOCC2)ccc1Cl,-3.0%,-18.4%,-2.0%,-16.4%,?,7.6%
CCOc1ccc(Sc2cc(C(=O)NC(C)c3ccccc3)c3ccccc3n2)cc1 (stereo not drawn),·,?,·,-14.2%,?,-16.5%
CCOC(=O)CNC(=O)N1CCc2cc(S(=O)(=O)N3CCC(C)CC3)ccc21,·,?,·,-18.4%,-28.2%,·
Cc1ccc(C(O)c2nc3ccccc3n2C(C)C)cc1 (stereo not drawn),-4.2%,?,-6.8%,-10.5%,?,25.4%
O=C(CNC(=O)c1cccc(Br)c1)N/N=C/c1cccs1,9.2%,1.5%,11.5%,-32.1%,13.6%,-20.5%
Fc1ccc(NC(=S)N2CCCN(c3ccc(C(F)(F)F)cn3)CC2)c(F)c1,23.1µM*,16.4µM*,?,-39.8%,18.4µM*,?
CCc1ccc2nc(N=C(N)N)nc(C)c2c1,?,10.3µM*,?,-35.2%,7.31µM*,-19.6%
O=C(C1=C[C@H](c2ccc3c(c2)OCO3)C[C@H](OCCCCO)O1)N1CCN(Cc2ccccc2)CC1,-0.1%,?,2.4%,-21.2%,?,-37.6%
C[C@H](CO)N1C[C@H](C)[C@@H](CN(C)C(=O)Nc2ccc(C(F)(F)F)cc2)Oc2c(cccc2N(C)C)C1=O,0.0%,?,0.2%,-33.0%,23.1µM*,1.7%
COc1ccc([C@H]2CC(=O)C=C(c3ccc(O)cc3)C2)cc1OC,2.5%,?,-9.8%,-4.5%,20.6µM*,-13.0%
COc1cnn(-c2ccc(F)cc2)c(=O)c1Br,-0.5%,-19.9%,6.4%,-0.7%,-0.5%,-4.2%
Cc1cccc(C)c1NC(=O)CS(=O)(=O)c1nc(-c2ccc(Cl)cc2)cn1-c1ccccc1,·,9.2µM*,·,0.5%,16.4µM*,?

# Screening results from PubChem BioAssay.
